Laboratory results: PubChem BioAssay AID540317 (National Center for Advancing Translational Sciences (NCATS), 2011)
The whole screen tested about 390,000 compounds, of which about 2,200 (0.56%) were called active. Entries that show only a call come without a potency. Inconclusive results (about 3%) are left out. The call rests on the fitted dose curve; in most records, active means well fitted inhibition curve with a large enough effect; inconclusive means small, poorly fitted or top-dose-only effect; inactive means no such curve, though single readings can be large or run the other way. For the sample, actives were picked, then their nearest neighbours and some compounds at random.

Each compound was assayed against Chromobox protein homolog 1 (Homo sapiens) (UniProt P83916) (assay: HTS for Inhibitors of HP1-beta Chromodomain Interactions with Methylated Histone Tails). Conditions: AlphaScreen HP1-beta / biotin-H3K9me3 peptide binding; series mostly up to 114 µM.
Sequence of Chromobox protein homolog 1 (Homo sapiens) (P83916 whole entry, looked up): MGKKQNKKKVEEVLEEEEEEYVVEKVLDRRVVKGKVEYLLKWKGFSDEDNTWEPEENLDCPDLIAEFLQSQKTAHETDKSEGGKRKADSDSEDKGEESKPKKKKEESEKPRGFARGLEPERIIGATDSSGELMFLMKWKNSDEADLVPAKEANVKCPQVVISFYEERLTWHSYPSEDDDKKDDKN
Description: As our understanding of epigenetics expands, it is becoming clear that players in this field are potential targets for drug development. This area of epigenetic therapy has established applications for the treatment of cancer and neurological diseases. We have been involved in this field for a number of years and have performed high-throughput screens to identify the first small molecule inhibitors of protein methyltransferases. These methyltransferases target multiple substrates, and thus regulate many arms of an epigenetic pathway. The methylation of different substrates often generates docking sites for effector proteins that harbor binding domains (chromo, tudor, PHD, MBT and ANK repeats). It has been proposed that the binding sites generated for different proteins by these post-translational modifcations mediate downstream effects on chromatin. Consistent with this theory, di- and tri-methylation of histone H3K9 facilitates the binding of heterochromatin protein HP1. The HP1 protein harbors a chromodomain that is responsible for the methyl-dependent interaction between HP1 and lysine 9 of histone H3. HP1 was first described in flies as a heterochromatin associated protein that can regulate gene silencing. It harbors a chromodomain that binds H3K9me3. In addition, it harbors a chromoshadow domain that interacts with a large number of proteins that are involved in heterochromatin formation and gene repression. There are three highly related HP1 isoforms. All three variants are associated with pericentric heterochromatin and it is not clear whether they have specific or redundant functions. MPP8 is also involved in the repression of gene in euchromatic regions (unpublished data) and like HP1 its chromodomain binds H3K9me3. MPP8 harbors an ankyrin repeat region that is likely involved in binding and recruiting interacting proteins with transcriptional repressive function, much like the chromoshadow domain of HP1 does. We hypothesize that by inhibiting specific protein-protein interactions we will be able to develop compounds that block a single arm of an epigenetic pathway. The specificity attained by blocking a single protein-protein interaction will be far greater than that attained by blocking the enzyme that regulates one of many interactions. Low-affinity protein-protein interactions (Kd in the single- to double-digit micromolar range) such as those discussed here have been very difficult to assay by traditional techniques such as fluorescence polarization or fluorescence resonance energy transfer. We have developed a sensitive chemiluminescence-based assay (Quinn, et al. 2009), which serves as the starting point for this project. The following is a validation assay to identify lead compounds that can block methyl-dependent protein-protein interactions (specifically HP1-beta), which can be used as probes to analyze these methyl-driven interactions and perhaps even developed into targeted epigenetic therapies. NIH Chemical Genomics Center [NCGC] NIH Molecular Libraries Probe Centers Network [MLPCN] MLPCN Grant: DA031087 Assay Submitter (PI): Mark Bedford, University of Texas, Medical Anderson Cancer Center, TX
To each well, 2 uL of HP1-beta protein (final 50 nM) and 1 uL biotinylated histone peptide trimethylated at Lys9 [b-H3(1-18)K9me3] (final 50 nM) was added in 1x PBS buffer, pH 7.4, containing 0.01% Tween-20 using a nanoliter dispenser. Formation of a protein-peptide complex proceeded at room temperature for 30 min. A Kalypsys pin-tool was employed to transfer 23 nL of library compound solution in DMSO to each well. Aurintricarboxylic acid (ATA) was used as an intraplate control with a 12-point titration in duplicate. Following a 30 min incubation of the protein-peptide complex with compounds at room temperature, a mixture of 40 ug/mL each streptavidin-coated donor and nickel chelate acceptor AlphaScreen beads (final 10 ug/mL) was added in a 1 uL dispense for a final volume of 4 uL. […]
Further: nearly all actives have a fitted effect of over 70% in size.
Potency means the concentration at half of the fitted maximal effect.

Compound	Potency
O=C1CC(c2ccccc2)CC2=C1C(c1ccco1)n1nc(C(F)(F)F)nc1N2 (centres undefined)	inactive
Nc1[nH][nH]c(=O)c1N=Nc1ccc2c(c1)OCO2	inactive
CC1(C)C/C(=N/Nc2ccc([N+](=O)[O-])cc2[N+](=O)[O-])C(C)(C)O1	inactive
Cc1ccc(C)c(Nc2nnc(-c3ccc(C)c(S(=O)(=O)N4CCCCC4)c3)c3ccccc23)c1	inactive
Cc1ccc(NC(=O)C(Cc2ccccc2)NS(=O)(=O)c2ccc3c(c2)oc(=O)n3C)cc1C (centres undefined)	inactive
COc1cccc(C(=O)CC(=O)C(=O)Nc2ccc([N+](=O)[O-])cc2C)c1	inactive
Cc1ccc(NC(=O)c2ccc3[nH]c(C)cc(=O)c3c2)c(C)c1	inactive
Cc1ccc(OCC(=O)Oc2ccccc2[N+](=O)[O-])cc1	inactive
CCC(C)c1ccc2oc(-c3ccc(NC(=O)c4cc5ccccc5o4)cc3)nc2c1 (centres undefined)	inactive
CCOc1ccc(S(=O)(=O)N2CCN(C(=S)NCC3CCCO3)CC2)cc1 (centres undefined)	inactive
COC(=O)C(CC(C)C)NS(=O)(=O)c1cc(Br)ccc1Br (centres undefined)	inactive
CCc1ccccc1N1C(=O)CN(S(=O)(=O)CC)CC1(C)C(=O)NC1CCCCC1 (centres undefined)	inactive
CCN(C(=O)CSc1nnc(C)n2c1cc1occc12)c1ccccc1	inactive
COc1ccc(-c2cccc(NS(=O)(=O)c3cc(C)c(OC)c(C)c3C)c2)nn1	inactive
CC(C)Cn1c(=O)c2ccccc2n2c(CCC(=O)N3CCN(c4cccc(Cl)c4)CC3)nnc12	inactive
CCOCCCNC(=O)c1c(NC(=O)Cc2coc3c(C)c(C)ccc23)sc2c1CCC2	inactive
COc1ccc(C(CCN2CCOCC2)c2c(OC)cc(OC)c3c2OC(=O)CC3c2ccc(OC)cc2)cc1 (centres undefined)	inactive
O=C(COc1ccccc1[N+](=O)[O-])NC1CC1	inactive
CCc1ccc(NC(=O)C(C)OC(=O)/C=C/c2cccc([N+](=O)[O-])c2)cc1 (centres undefined)	inactive
CCOC(=O)c1cc2c(=O)n3ccccc3nc2n(CC2CCCO2)c1=NC(=O)c1ccccc1F (centres undefined)	inactive
O=[N+]([O-])c1ccc(N2CCN(c3ccc(O)cc3)CC2)c(Cl)c1	50.1 µM (active)
CCCOC(=O)c1c(NC(=O)c2cc3nc(-c4ccc(OC)cc4)cc(C(F)(F)F)n3n2)sc2c1CCCC2	inactive
COc1cc(/C=C/C(=O)O)cc(S(=O)(=O)Nc2ccccc2C(=O)NCCc2ccccc2)c1OC	inactive
COC(=O)c1ccccc1NS(=O)(=O)c1ccc2c(c1)CCCN2C(C)=O	inactive
CCOc1ccc(S(=O)(=O)NCCC(=O)NCC2CCCO2)cc1 (centres undefined)	inactive

Compound	Potency
COc1ccc(/C=N/n2c(C)cc(C)cc2=O)cc1	inactive
CCc1ccc(OCCCn2c(CCCNC(=O)C3CCCCC3)nc3ccccc32)cc1	inactive
CC(C)C12CN3CC(C(C)C)(CN(C1)C3c1ccc(OCc3ccccc3)cc1)C2=O (centres undefined)	inactive
Cc1ccc(-c2nc3ccccn3c2Nc2ccc(F)cc2)o1	inactive
CCc1ccc(NC(=O)CN2C(=O)CCSc3ccc(S(=O)(=O)N4CCCC4)cc32)cc1	inactive
COC(=O)C1=C(C)N(c2ccc(Br)cc2)C(=O)/C1=C\c1ccco1	44.7 µM (active)
Cc1ccccc1CNC(=O)CCCn1nc(C)c2sc3ccccc3c2c1=O	inactive
COc1ccccc1CNC(=O)C(=O)NCC(c1ccco1)S(=O)(=O)c1ccc(F)cc1 (centres undefined)	inactive
CCCCc1nn2c(=O)cc(COC(=O)c3ccccc3NC(=O)C(C)(C)C)nc2s1	inactive
CCOC(=O)N1CCN(C(c2cccnc2)c2ccc3cccnc3c2O)CC1 (centres undefined)	8.91 µM (active)
CCN(CC)CCNC(=O)Cn1ncc2c3ccccc3n(Cc3ccccc3C)c2c1=O	inactive
CCN(CC)c1cc(NC2CCCCC2)c2c3c(onc13)-c1ccccc1C2=O	7.94 µM (active)
CC(C)OC(=O)c1ccc(NCc2cc(O)ccc2O)cc1Cl	39.8 µM (active)
COC(=O)c1ccc(NC(=O)CCc2c(C)nn(-c3ccc(N4CCCC4)nn3)c2C)cc1	inactive
CCOc1ccc(NC(=O)c2ncoc2-c2ccco2)cc1	inactive
Cc1cc(F)ccc1NC(=S)NCCc1ccccc1	inactive
c1ccc(CSc2nnc(-c3ccco3)c(-c3ccco3)n2)cc1	39.8 µM (active)
Cc1nnc(N2CCCC(C(=O)NCCN(C)C)C2)c2nn(-c3ccccc3)c(C)c12 (centres undefined)	inactive
COc1ccc(Cl)cc1NC(=O)CN(C)Cc1ccc(OC)c(OC)c1	39.8 µM (active)
Nc1ccc2nc3c(=O)[nH]c(=S)[nH]c3nc2c1	2 µM (active)
NS(=O)(=O)c1ccc(NC(=O)CSc2nnc3c(n2)[nH]c2ccccc23)cc1	inactive
N#Cc1cc2[nH]c(=O)c(=O)[nH]c2cc1[N+](=O)[O-]	inactive
COC(=O)/C=C\C(=O)Nc1cccc([N+](=O)[O-])c1	10 µM (active)
COc1ccc(Cl)cc1NC(=O)CN(C)C(=O)CNC(=O)C12CC3CC(CC(C3)C1)C2	inactive
COc1ccc(Cn2ccn(Cc3cccc(OC)c3)c(=O)c2=O)cc1	inactive

Compound	Potency
O=C(O)c1ccccc1N=N/C(=N/Nc1cc(S(=O)(=O)O)ccc1O)c1ccccc1	10 µM (active)
Cc1ccc(C(=O)Nc2ccccc2F)cc1S(=O)(=O)N1CCOCC1	inactive
COc1cccc(Nc2nc3ccccc3c3nncn23)c1	inactive
Cc1ccc(C(=O)O)cc1-c1ccc(/C=C2\SC(=O)N(CC(=O)Nc3ccc4c(c3)OCO4)C2=O)o1	79.4 µM (active)
Cc1ccc(OCC(=O)Nc2ccc(Cl)c(-c3nc4ccccc4[nH]3)c2)cc1C	inactive
COc1ccc(CN2CCC(=O)c3ccccc3S2(=O)=O)cc1	inactive
Cc1cc(NC(=O)CSc2ncc(C(=O)Nc3ccc(Cl)cc3)c(=O)n2C)no1	inactive
Cc1ccc(-c2nnc3ccc(SCC(N)=O)nn23)cc1	inactive
Cc1ccc(C(=O)CC2(O)C(=O)N(CCc3ccccc3)c3ccc(Br)cc32)cc1 (centres undefined)	inactive
O=S(=O)(c1ccccc1)c1nc(-c2ccc(Cl)cc2Cl)oc1N1CCCCC1	inactive
COc1ccc(C2=NC3(CCCCC3)N(CC(=O)Nc3ccc(C(C)C)cc3)C2=O)cc1	inactive
CNC(=O)[C@]1(C(F)(F)F)C[C@H](CCc2ccccc2)CCCO1	inactive
CCOc1ccc(CC(=O)NCCc2csc3nc(-c4ccccc4F)nn23)cc1	inactive
C=CCn1c(CCc2ccc(OC(C)C)cc2)n[nH]c1=S	inactive
CC(=O)N(C1=C(Cl)C(=O)c2ccccc2C1=O)c1ccc(C(=O)O)cc1	7.94 µM (active)
O=C(CCc1cn(Cc2ccc(F)cc2)c2ccccc12)NC1CCCCC1	inactive
COc1ccc(Cc2nnc(SCC(=O)c3cccc([N+](=O)[O-])c3)n2C)cc1	inactive
Cc1ccc(CNS(=O)(=O)c2ccc(-c3cc(C(F)(F)F)on3)s2)cc1	inactive
COc1cccc(N2CC(NC(=O)/C=C\c3ccccc3)CC2=O)c1 (centres undefined)	inactive
Cc1nn(C)cc1/C=C1\CCC/C(=C\c2cn(C)nc2C)C1=O	inactive
O=C(CN1CCCCCC1)Nc1ccc(Br)cc1[N+](=O)[O-]	50.1 µM (active)
Oc1ccc(N2CCN(C(=S)NCc3ccccc3)CC2)cc1	inactive
COc1ccc2c(c1)C(=C(C#N)C#N)C(=O)N2CCc1ccccc1	39.8 µM (active)
Cc1cccc(C)c1Nc1c(-c2ccccc2O)nc2ncccn12	inactive
CSc1nnc(SCc2nc3sc(C(=O)O)c(C)c3c(=O)[nH]2)s1	50.1 µM (active)

Compound	Potency
COc1ccc(-c2onc(C)c2C)cc1S(=O)(=O)NCCc1ccccc1	inactive
Brc1nc2ncnc(NCc3ccco3)c2[nH]1	inactive
COc1ccc(N2CCN(c3cc(C)nc4nncn34)CC2)cc1	inactive
COc1ccc(NC(=O)CN(C)C(=O)c2ccc(NC3CC3)c([N+](=O)[O-])c2)cc1	inactive
CCOC(=O)C1CCCN(C(=O)c2ccc(-n3ccc4ccccc43)s2)C1 (centres undefined)	inactive
O=C(CN1CCN(c2ccc(O)cc2)CC1)Nc1ccc(-c2ccccc2)cc1	79.4 µM (active)
CCOc1ccc(N2CC(C)Cn3c2nc2c3c(=O)n(Cc3c(F)cccc3Cl)c(=O)n2C)cc1 (centres undefined)	inactive
COc1ccc(/C=C/C(=O)c2cc(Br)ccc(=O)c2O)cc1	50.1 µM (active)
O=[N+]([O-])c1ccc(N/N=C2/CCCCC2c2ccccn2)c([N+](=O)[O-])c1 (centres undefined)	35.5 µM (active)
COc1ccc(-c2noc(-c3ccc(N4CCN(c5ccccc5)CC4)c([N+](=O)[O-])c3)n2)cc1OC	inactive
Cc1ccc(C)c(N2C(=O)N(Cc3c(F)cccc3Cl)c3ccccc3S2(=O)=O)c1	inactive
COCCCn1c(SCC(=O)NC2CCCC2)nnc1-c1ccccc1	inactive
CCOC(=O)c1c(C)n(S(=O)(=O)c2ccc(C)cc2C)c2ccc(NS(=O)(=O)c3ccc(C)cc3C)cc12	inactive
Oc1ccc(Br)cc1C1C=C(c2ccc3c(c2)OCO3)NC(c2ccc(Cl)cc2)N1 (centres undefined)	inactive
O=C1/C(=C/c2ccc3c(c2)OCO3)CCC/C1=C\c1ccc2c(c1)OCO2	28.2 µM (active)
COc1ccc(OCCCn2c(C3CC(=O)N(c4ccc(F)cc4)C3)nc3ccccc32)cc1 (centres undefined)	inactive
O=C(O)c1ccc2c(c1)N(Cc1ccc(F)cc1)C(=O)c1ccccc1S2=O (centres undefined)	inactive
COc1ccc(-c2nc3c4ccccc4n(CC(=O)Nc4ccc(C(C)=O)cc4)c(=O)n3n2)cc1	inactive
COc1ccc(Cl)cc1NC(=O)CN(C)CC(=O)Nc1ccc2c(c1)OCO2	inactive
CCOc1ccccc1NC(=O)CSc1ncc(S(=O)(=O)c2ccc(C(C)(C)C)cc2)c(=O)[nH]1	inactive
Cc1ccc(Cl)cc1NC(=O)CCS(=O)(=O)c1ccc(Br)s1	inactive
Cc1ccc(-c2onc(C)c2C)cc1S(=O)(=O)Nc1ccccn1	inactive
NS(=O)(=O)c1cc(C(=O)OCC(=O)NNC(=O)c2ccccc2)ccc1Cl	inactive
COc1ccc(Cl)cc1NC(=O)c1sc2nc3c(cc2c1N)CN(C)CC3	inactive
